An excerpt weighted towards active compounds, which were near 3.5% of everything screened.
TEAD-YAP inh = TEAD-YAP interaction inhibition; AID 1259422; inhibition, % at 9.12 µM; actives 1.4% (n = 640,000); HEK-TIYL cells, TEAD-Gal4/YAP UAS-luciferase luminescence; in the data active = inhibition above about 32%
FBW7 act = activators of human E3 ligase FBW7 | AlphaScreen FBW7–phospho-cyclin E peptide binding, activator screen | normalized activity (activation), % at 26.1 µM | actives 0.13% (n = 650,000) | AID 1259310; in the data active = normalized activity above about 1.9%;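 note: purified mutant Fbw7 with reduced substrate affinity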
MITF inh = blocks human microphthalmia-associated transcription factor; O75030; AlphaScreen MITF homodimerization, bead proximity signal; inhibition, % at 2.6 µM; actives 0.91% (n = 650,000); in the data active = inhibition above about 50%
GPR151 ag = human GPR151 activation | PathHunter beta-arrestin GPR151 cells, luminescence | activation, % at 11.2 µM | actives 1% (n = 650,000) | AID 1508602; in the data active = activation above about 4.9%
Target sequence (Q8TDV0 whole entry, looked up): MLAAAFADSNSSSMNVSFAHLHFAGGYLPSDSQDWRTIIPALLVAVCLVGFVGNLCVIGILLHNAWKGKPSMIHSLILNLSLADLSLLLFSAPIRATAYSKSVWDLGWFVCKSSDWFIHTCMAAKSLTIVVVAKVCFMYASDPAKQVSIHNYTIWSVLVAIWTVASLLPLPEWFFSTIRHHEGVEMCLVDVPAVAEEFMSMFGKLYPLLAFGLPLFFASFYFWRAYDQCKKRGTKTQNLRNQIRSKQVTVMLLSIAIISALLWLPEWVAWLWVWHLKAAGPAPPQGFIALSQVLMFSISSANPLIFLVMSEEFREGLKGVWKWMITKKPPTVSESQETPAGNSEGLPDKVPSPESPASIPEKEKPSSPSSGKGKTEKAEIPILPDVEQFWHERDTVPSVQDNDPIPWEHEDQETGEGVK
GPR151 confirm = confirmation of human GPR151 activators; shares compounds with GPR151 ag; AID 1508609; 6,700 tested, under 10 active; activation, % at 11.2 µM; GPR151 PathHunter beta-arrestin cells, luminescence, 90 min; % of EA-reagent control over plate median;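 active = mean percent activation across replicates above the confirmation screen cutoff of 4.91%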
GPR119 ag = GPR119 activation, counter-screen for GPR151 activators. GPR119 PathHunter beta-arrestin cells, luminescence, 90 min; 0 = compound-well median, 100 = enzyme-acceptor control. shares compounds with GPR151 ag. activation, % at 11.2 µM. actives 0.3% (n = 6,700). AID 1508611;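 active = mean percent activation in the counterscreen above 29.09%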;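 note: counterscreen on off-target GPR119 to flag nonselective hits from the GPR151 activator screen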
Each line names hits and unclear results; the compound was inactive in the other large screens (follow-up assays come after a bar, where shown).

CC(C)CC1=NN(C(=O)C(=O)NCCc2ccccc2)C(O)(C(F)(F)F)C1 (stereo unspecified)	GPR151 ag 5.5 | GPR151 confirm inactive | GPR119 ag inactive
O=c1[nH]c(/C=C/c2coc3ccccc3c2=O)c([N+](=O)[O-])c(=O)[nH]1	none
CC1CCCC(C)N1C(=O)c1cc2nc(-c3cccs3)cc(C(F)(F)F)n2n1 (stereo unspecified)	GPR151 ag 5.4 | GPR151 confirm inactive | GPR119 ag inactive
Cc1nn(Cc2ccc(F)cc2)c(C)c1N	GPR151 ag 14.6 | GPR151 confirm inactive | GPR119 ag inactive
NC(=O)CN1CCCC1=Nc1ccccc1	none
CCC(=O)N1CCc2cc(S(=O)(=O)CCC(=O)NC3CCCCCC3)ccc21	GPR151 ag 5.0 | GPR151 confirm inactive | GPR119 ag inactive
O=c1c2c3c(sc2[nH]c(=S)n1-c1ccccc1)CCC3	none
NS(=O)(=O)c1ccc(N/N=C/c2ccccc2Br)c([N+](=O)[O-])c1	none
CC(=O)O[C@H]1C(=O)[C@@]2(C)[C@H]([C@H](OC(=O)[14c]3[14cH][14cH][14cH][14cH][14cH]3)[C@]3(O)C[C@H](OC(=O)[C@H](O)[C@@H](NC(=O)c4ccccc4)c4ccccc4)C(C)=C1C3(C)C)[C@]1(OC(C)=O)CO[C@@H]1C[C@@H]2O	none (no result: TEAD-YAP inh)
O=C(O)CC1NC(=O)c2ccc(Br)cc21 (stereo unspecified)	GPR151 ag 18.0 | GPR151 confirm inactive | GPR119 ag inactive
CSc1ccc(S(=O)(=O)Nc2ccccc2C(=O)NC2CCCCC2)cc1	none
O=C(CN1C(=O)C2C3C=CC(C3)C2C1=O)NCc1ccccc1 (stereo unspecified)	none
COc1ccc(Cc2nnc(SCC(=O)Nc3ccccc3OC)n2-n2cccc2)cc1	GPR151 ag 11 | GPR151 confirm inactive | GPR119 ag inactive
O=C(NC1CCC(NC(=O)c2cccc(F)c2)CC1)c1cccc(F)c1 (stereo unspecified)	GPR151 ag 9.4 | GPR151 confirm inactive | GPR119 ag inactive
CCCCOC(=S)SCc1ccc(Cl)s1	GPR151 ag 6.4 | GPR151 confirm inactive | GPR119 ag inactive
O=C(Nc1ccc(F)cc1F)c1nn2c(C(F)(F)F)cc(-c3ccco3)nc2c1Cl	none
O=C(CN1c2cccc3cccc(c23)S1(=O)=O)Nc1ccc(Br)cc1F	GPR151 ag 7.1 | GPR151 confirm inactive | GPR119 ag inactive
CCOc1ccc2[nH]c(=O)c(CN(Cc3ccc(OC)cc3)C(=O)N(C)C)cc2c1	GPR151 ag 8.3 | GPR151 confirm inactive | GPR119 ag inactive
COc1ccc(S(=O)(=O)Oc2ccc(C=C3C(=O)NC(=O)NC3=O)cc2)cc1	GPR151 ag 5.3 | GPR151 confirm inactive | GPR119 ag inactive
O=S(=O)(NC1CCN(Cc2ccccc2)CC1)c1ccc(F)c(F)c1	GPR151 ag 7.1 | GPR151 confirm inactive | GPR119 ag inactive
COc1ccc(C2C3CCCC=C3C(C#N)=C(N)C2(C#N)C#N)cc1OC (stereo unspecified)	none
CCOC(=O)/C(=C\c1ccco1)NC(=O)c1ccccc1I	GPR151 ag 12.3 | GPR151 confirm inactive | GPR119 ag inactive
Nn1c(N2CCOCC2)nc2ccccc21	none
O=C(CSc1nc2ccccc2c(=O)n1CC1COc2ccccc2O1)NCc1ccccc1 (stereo unspecified)	none
O=C(Nc1ccc(Cl)cc1)c1cnn2cc(Br)cnc12	GPR151 ag 7.3 | GPR151 confirm inactive | GPR119 ag inactive
N#Cc1ccc(/C=N/NC(=O)CCc2ccccc2)cc1	GPR151 ag 6.0 | GPR151 confirm inactive | GPR119 ag inactive
NC(=O)CN1N=C(c2ccccc2)Cn2c(cc3ccccc32)C1=O	none
COc1ccccc1/C=C/C(=O)NCc1ccco1	GPR151 ag 8.9 | GPR151 confirm inactive | GPR119 ag inactive
CCN1CCN(CCOc2ccc3ccccc3c2)CC1	none
CCN(CC)C(=O)c1cn(-c2ccccc2)nc1-c1cccnc1	none
O=C(CCC1CCN(C(=O)C2=CCCCC2)CC1)Nc1ccccc1	GPR151 ag 5.3 | GPR151 confirm inactive | GPR119 ag inactive
O=C1CS/C(=N\N=C\c2ccc(O)cc2)N1	GPR151 ag 7.4 | GPR151 confirm inactive | GPR119 ag inactive
CCOC(=O)c1c(NC(=O)/C=C/c2ccc(C)o2)sc(C)c1C	GPR151 ag 9.8 | GPR151 confirm inactive | GPR119 ag inactive
Cc1cccc(NC(=O)Nc2cnn(-c3cccc(C(=O)NOCc4ccccc4)c3)c2)c1	GPR151 ag 4.9 | GPR151 confirm inactive | GPR119 ag inactive
CCOC(=O)CNC(=O)N(Cc1ccccc1)Cc1ccccc1	GPR151 ag 5.3 | GPR151 confirm inactive | GPR119 ag inactive
Cc1noc(C)c1-c1nc(NCCOc2ccccc2)c2ncn(CCN3CCCC3=O)c2n1	GPR151 ag 6.1 | GPR151 confirm inactive | GPR119 ag inactive
COc1ccc(N=c2scc(-c3cccs3)n2/N=C(\C)c2ccncc2)cc1	none
OCCN1CCN(Cc2c3ccccc3cc3ccccc23)CC1	none
COc1ccc(OC)c(NC(=O)CSc2nnc(-c3ccccc3)n2-n2cccc2)c1	none
COC(=O)c1c(NC(=O)c2ccc(S(=O)(=O)N3CC4(C)CC3CC(C)(C)C4)cc2)sc2c1CCN(C(C)=O)C2 (stereo unspecified)	none
CCN(CC)c1nc(NCc2ccccc2)nc(Oc2ccccc2)n1	none
CCCC1=NN2C(=N)/C(=C/c3ccc(-c4ccc(C(=O)OCC)cc4)o3)C(=O)N=C2S1	GPR151 ag 5.2 | GPR151 confirm inactive | GPR119 ag inactive
COc1ccc(NC(=S)NC(=O)c2ccc3c(c2)OCO3)c([N+](=O)[O-])c1	GPR151 ag 7.0 | GPR151 confirm inactive | GPR119 ag inactive
CC(C)n1cnc2c(NCc3cccnc3)nc(Nc3cnccn3)nc21	none
COc1ccc2cccc(NC(=O)c3ccco3)c2n1	GPR151 ag 6.4 | GPR151 confirm inactive | GPR119 ag inactive
CCN(CC)S(=O)(=O)c1ccc(C(=O)Nc2nc(-c3ccc(C)cc3C)cs2)cc1	none
Cc1ccc(S(=O)(=O)N2CCN(C(=O)c3ccc([N+](=O)[O-])cc3)C2C(C)C)cc1 (stereo unspecified)	none
O=C(NCCN1CCOCC1)c1cncc(-c2cccs2)c1	GPR151 ag 7.3 | GPR151 confirm inactive | GPR119 ag inactive
c1cn2c(-c3ccc4[nH]ccc4c3)cnc2c(Nc2ccc3[nH]ccc3c2)n1	none
CCN(CC)C(=O)COc1ccc2c(C)cc(=O)oc2c1C	none

Screens from PubChem BioAssay.
